Assay outcomes from PubChem BioAssay.
Pf growth 48h: P. falciparum growth inhibition at 48 hours (one generation); AID 504832; Potency, µM (doses to about 28.7 µM), without a hit: top-dose activity change, negative = inhibition, most hits filed as inhibitors; 5.9% of 310,000 active; P. falciparum luciferase growth in erythrocytes, 48 h; note: potency is the fitted concentration of half-maximal effect; % is set by controls: 0 for no effect and ±100 for the full control effect
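Luciferase-expressing P. falciparum in infected erythrocytes (2% hematocrit, 0.1% parasitemia final) in RPMI 1640/0.5% Albumax were exposed to compound for 48 hours at 37 C, 5% CO2; growth read as luminescence.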
Pf growth 96h: P. falciparum growth inhibition at 96 hours | P. falciparum luciferase reporter growth, 96 h | Potency, µM (top dose mostly 28.7 µM), for the others: at the highest dose activity change, negative = inhibition, actives largely listed as inhibitors | 6.9% of 320,000 active | AID 504834; note: potency is the fitted concentration of half-maximal effect; % is set by controls: 0 for no effect and ±100 for the full control effect
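Luminescence readout: decreased luciferase signal marks inhibited growth of reporter-expressing P. falciparum in infected red cells (2% hematocrit, 0.05% parasitemia final), exposed to compound two generations (96 h, 37 C, 5% CO2).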
Shiga inhibitor: inhibitors of Shiga toxin in Vero cells; Vero cells, Shiga toxin protein synthesis inhibition reporter; inhibition, % at 38.7 µM; 9.2% of 290,000 active; in the data active = inhibition mostly above about 28%, no sharp cut-off; inactive = mostly below about 43%; note: 0% is about no effect
NS1 function inh: inhibitors of influenza NS1 protein function | 0.4% of 270,000 active | Potency, µM (series often up to 46.1 µM), for the others: top-dose activity, positive = more growth; calls by dose curve; note: potency is the fitted concentration of half-maximal effect; actives are rising curves; nearly all actives have a fitted effect of over 50% in size
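In this qHTS, NS1 from influenza A is expressed in budding yeast, where it slows growth. Cells are switched from glucose to 2% galactose medium (pH 6.0, -URA), treated with compound, and growth recovery is read at OD600.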
Cycloheximide cs: affects cycloheximide protein synthesis inhibition readout, counter-screen; 12% of 300,000 active; cell reporter, cycloheximide protein synthesis inhibition counterscreen; max response, %; in the data active = max response mostly above about 13%, no sharp cut-off; inactive = mostly below about 14%; note: read at 38.3 µM for the half of the compounds with a filed dose; 0% is about no effect
Sm TGR inh: blocks Schistosoma mansoni thioredoxin glutathione reductase. purified TGR, DTNB reduction, TNB absorbance 405 nm. Potency, µM (highest dose often 114 µM), for inactives: top-dose activity change, negative = inhibition, hits mostly inhibitors. Q962Y6. 3% of 360,000 active; note: potency is the fitted concentration of half-maximal effect; % is set by controls: 0 for no effect and ±100 for the full control effect; nearly all actives have a fitted effect of over 60% in size
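Kinetic colorimetric format: TGR-catalysed, NADPH-driven DTNB reduction monitored via TNB absorbance. Enzyme dispensed at 20 nM; compound exposure 15 min at room temperature before reaction start.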
Starred values were filed as active, the others as inactive; ? = inconclusive; · = no result shown; [ ] = another dose, or the depositor's remark. In the library only some 21% were active in any assay of this set; here they are far more common. Unless noted, calls come from the whole dose curve; as a rule, active = well fitted curve in the direction sought with a large enough effect; inconclusive = small, poorly fitted or top-dose-only effect, or another doubt; inactive = no such curve, though single readings can be large; an effect the other way counts as inactive or inconclusive.

SMILES	Pf growth 48h	Pf growth 96h	Shiga inhibitor	NS1 function inh	Cycloheximide cs	Sm TGR inh
O=C(C[n+]1cccc(CO)c1)Nc1nc2ccccc2s1	57%	46%	41	2%	34*	0%
Cc1cc(C)n(CC(=O)NC2C(=O)N3C(C(=O)O)=C(CSc4nnc(C)s4)CSC23)n1 (stereo not drawn)	11%	8%	-5	·	1	25µM*
COc1ccc(CN2CCNC(=O)C2CC(=O)NCCSc2nccn2C)cc1OC (stereo not drawn)	2%	17%	-4	2%	-3	-9%
Cc1cccc(C)c1OCC(=O)Nc1ccncc1	0%	?	·	6%	10	-3%
O=C(CN1C(=O)CCc2cc(S(=O)(=O)N3CCOCC3)ccc21)NCc1ccccc1Cl	·	·	·	·	·	-18%
CCc1ccc(S(=O)(=O)c2cn(C)c3cc(N4CCC(C)CC4)c(F)cc3c2=O)cc1	·	·	·	·	·	-1%
CC(=O)N1CCCc2ccc(NS(=O)(=O)c3cccc(Cl)c3)cc21	·	·	·	·	·	-2%
COc1ccc(NC(=O)CSc2cn(CCNC(=O)c3ccc(OC)cc3)c3ccccc23)cc1	·	·	·	·	·	-3%
Cc1cccc(NC(=O)c2nc(S(C)(=O)=O)ncc2Cl)c1	·	·	·	·	·	4.5µM*
N#Cc1cc(C(=O)c2cc(Br)ccc2O)cn(Cc2ccccc2)c1=O	?	?	-11	·	8	0%
c1cc2nc(C34CC5CC(CC(C5)C3)C4)[nH]c2cn1	?	?	14	7%	-3	4%
Cc1ccc(OCC(=O)NNc2c3ccccc3nc3ccccc23)cc1	9.3µM*	?	8	-8%	-2	0%
C=CCn1c(OCc2ccccc2)n[nH]c1=S	0%[0.00184 µM]	?	-6	1%	-6	-18%
Cc1ccc(NC(=O)c2ccc(F)cc2)nc1	-9%	5.2µM*	-2	1%	2	4%
O=C(O)c1cc(O)c(O)c(O)c1	?	8.5µM*	·	·	·	·
NC(=O)c1c(NC(=O)c2ccccc2)sc2c1CCC2	119%	-10%	78*	-13%	64*	-30%
N#CCSc1nnc(C2CCCCC2)n1Cc1ccccc1	-15%	3.3µM*	-4	-1%	-2	5%
O=C(COC(=O)c1cccnc1Cl)NCCC1=CCCCC1	-4%	40%	17	-1%	13	-1%
CC1CCc2c(sc(NC(=O)CN3CCN(C(=O)c4ccco4)CC3)c2C#N)C1 (stereo not drawn)	?	?	-14	-7%	-1	-8%
Cc1ccccc1N1CC(O)(c2ccccc2)[N+]2=C1SCC2 (stereo not drawn)	3%	0%	-3	-10%	-3	-9%
CCOC(=O)c1sc(/S(C)=N\S(=O)(=O)c2cccc(Cl)c2)c2c1CCC=C2 (stereo not drawn)	?	?	-10	-1%	1	2.8µM*
O=C(CCc1nnc(CCCCc2ccccc2)o1)N1CCC(N2CCCC2)CC1	?	15%	12	2%	-7	-6%
CCS(=O)(=O)c1ncc(Cl)c(C(=O)Nc2c(C(=O)Nc3cccc(C)c3)oc3ccccc23)n1	·	·	·	·	·	3%
COc1ccc(NC(=O)Cc2nnc(SCC(=O)NC3CCCCC3C)n2C)cc1 (stereo not drawn)	?	-20%	2	2%	-6	-1%
CN1C(=O)C(=O)/C(=C(/O)c2ccc(Br)cc2)C1c1ccc(Cl)cc1 (stereo not drawn)	29%	33%	·	-12%	1	1%
SMILES	Pf growth 48h	Pf growth 96h	Shiga inhibitor	NS1 function inh	Cycloheximide cs	Sm TGR inh
COc1ccc(NC(=O)C2CC(c3ccccc3O)=NO2)cc1OC (stereo not drawn)	0%	?	58	-13%	1	9%
CC(OC(=O)c1nn(C(C)C)c(=O)c2ccccc12)C(=O)Nc1ncc(Cl)cc1Cl (stereo not drawn)	17%	39%	-12	1%	-1	-1%
Cc1cccc(C)c1NC(=O)c1cccc(COc2cc(Cl)ccc2Cl)c1	?	?	62*	-1%	29*	0%
CSc1ccccc1OCc1cc(C(=O)N(C)Cc2cc(C)[nH]n2)no1	-12%	11%	63	10%	28*	4%
CC(C)c1ccc(N2C(=O)CS(=O)(=O)C23C(=O)N(Cc2cccc(F)c2)c2ccccc23)cc1 (stereo not drawn)	·	·	·	·	·	1%
COc1ccc(CCNc2cc(C)nc3c(-c4ccccc4OC)cnn23)cc1OC	13µM*	?	-10	-6%	11	-1%
Cc1cccc(NC(=O)c2sc(-n3nc(C)c(Cc4ccc5c(c4)OCO5)c3C)nc2C)c1C	·	·	·	·	·	-5%
CCOC(=O)Cn1c2c(c(=N)c3ccccc31)CCC2	?	0.37µM*	8	3%	-1	-2%
O=C(Nc1ccccc1)Nc1ccc(F)c([N+](=O)[O-])c1	?	-18%	46*	-55%	45*	-10%
COc1ccc(CCC(=O)Nc2nc(C)c(C(=O)N(C)C)s2)cc1	7.4µM*	?	3	18%	10	-6%
CC(=O)Nc1ccc(/C=C/c2ccc3cccc([N+](=O)[O-])c3n2)cc1	59%	?	75*	7%	23*	2%
N#CCSc1nc2c(c(=O)n1Cc1ccco1)C1(CCCC1)Cc1ccccc1-2	4%	?	38	14%	17	-7%
CC(=O)Nc1nc2ccccc2n1Cc1ccccc1Cl	3.3µM*	?	-3	-4%	-1	8%
O=C(N/N=C/c1cc2c(cc1Cl)OCO2)c1ccc2c(c1)OCCO2	0%	?	70*	3%	42*	2%
COc1ccc(NC(=O)Nc2ccccc2SC)cc1	239%	5.9µM*	105*	-8%	30*	-4%
CN(C)CCCN(Cc1cc2cc3c(cc2[nH]c1=O)OCO3)C(=S)Nc1ccccc1	?	?	31*	3%	14	·
CCOc1ccccc1NC(=O)C1CCN(S(=O)(=O)c2ccccc2)CC1	·	·	·	·	·	-13%
Cc1cccc(NC(=S)NNC(=O)c2ccc(O)cc2O)c1C	?	35%	35*	4%	20*	-9%
Cc1ccc(Nc2nnc(-c3ccc(C)c(S(=O)(=O)N4CCN(C)CC4)c3)c3ccccc23)c(C)c1	·	·	·	·	·	-1%
CSc1ccccc1C(=O)C1CCCN(C(=O)c2cc(C(C)C)no2)C1 (stereo not drawn)	-1%	-8%	27	-56%	-1	22µM*
CCn1cc(C(=O)O)c(=O)c2cc(F)c(N3CCN(S(=O)(=O)c4ccc(NC(C)=O)cc4)CC3)cc21	6.6µM*	?	-10	?	-7	-11%
Cc1ccc(CNC(=O)C(=O)NCC2OCCN2S(=O)(=O)c2ccc(Br)cc2)cc1 (stereo not drawn)	-15%	-24%	-27	9%	0	-11%
Cc1c(N2C(=O)/C(=C\C3CC=CCC3)SC2=S)c(=O)n(-c2ccccc2)n1C (stereo not drawn)	?	131%	-13	·	7	28µM*
COc1ccc(/C=C2\SC(=S)N(CCCC(=O)N3CCN(C)CC3)C2=O)cc1	?	?	-3	-9%	0	1%
